Source: article PMC5540273 (PLoS ONE, 2017)

Legend:
Settings in all cases: concentration: 1 μM, replicates: in singlicate; n = 1
[1] = system: T1, PRKR
T1 construct: gene EIF2AK2

[2] = system: PRKX
[3] = system: PRP4
[4] = system: T2, PYK2
T2 construct: gene PTK2B

[5] = system: QSK
[6] = system: RAF1
[7] = system: RET
[8] = system: RIOK1
[9] = system: RIOK2
[10] = system: RIOK3
[11] = system: RIPK1
[12] = system: RIPK2
[13] = system: RIPK4
[14] = system: RIPK5
[15] = system: ROCK1
[16] = system: ROCK2
[17] = system: ROS1
[18] = system: RPS6KA4(Kin.Dom.1-N-terminal)
[19] = system: RPS6KA4(Kin.Dom.2-C-terminal)
[20] = system: RPS6KA5(Kin.Dom.1-N-terminal)
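Note: KINOMEscan kinase panel screen.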

| Structure (SMILES) | %Inh [1] [%] | %Inh [2] [%] | %Inh [3] [%] | %Inh [4] [%] | %Inh [5] [%] | %Inh [6] [%] | %Inh [7] [%] | %Inh [8] [%] | %Inh [9] [%] | %Inh [10] [%] | %Inh [11] [%] | %Inh [12] [%] | %Inh [13] [%] | %Inh [14] [%] | %Inh [15] [%] | %Inh [16] [%] | %Inh [17] [%] | %Inh [18] [%] | %Inh [19] [%] | %Inh [20] [%] |
| --- | --- | --- | --- | --- | --- | --- | --- | --- | --- | --- | --- | --- | --- | --- | --- | --- | --- | --- | --- | --- |
| CCCc1ccc(S(=O)(=O)NC2CCN(c3ccnc(Nc4ccc(OC)cc4)n3)C2)cc1 (stereo not shown) [GSK1379737] | 0 | 0 | 60 | 10 | 0 | 0 | 28 | 0 | 0 | 0 | 0 | 0 | 0 | 0 | 12 | 28 | 5 | 4 | 0 | 0 |
| Cl.O=S(=O)(c1cccc(F)c1)c1ccc(Nc2ncnc3cc(Br)sc23)cc1Cl [GSK306886] | 0 | 24 | 13 | 0 | 0 | 10 | 97.9 | 9 | 3 | 22 | 29 | 42 | 0 | 16 | 9 | 14 | 12 | 16 | 0 | 0 |
| O=c1cc(N2CCOCC2)nc2n(Cc3cccc(Cl)c3)ccn12 [GSK2296823] | 0 | 33 | 4 | 4 | 0 | 6 | 87 | 17 | 10 | 0 | 0 | 0 | 19 | 0 | 0 | 0 | 0 | 6 | 0 | 10 |
| Nc1nc(-c2cccnc2)c(-c2ccnc3ccccc23)s1 [GW684083] | 0 | 31 | 19 | 16 | 5 | 11 | 0 | 30 | 38 | 0 | 0 | 10 | 0 | 2 | 44 | 32 | 25 | 0 | 0 | 26 |
| Clc1cc(Nc2ncnc3cc[nH]c23)ccc1OCc1ccccn1 | 0 | 13 | 19 | 9 | 0 | 17 | 17 | 24 | 42 | 0 | 0 | 27 | 23 | 31 | 0 | 0 | 6 | 9 | 11 | 3 |
| Clc1ccc(-c2cc(-c3c[nH]nc3-c3ccccn3)ccn2)cc1 [GW681251] | 11 | 12 | 9 | 0 | 0 | 4 | 27 | 19 | 2 | 0 | 0 | 37 | 0 | 0 | 0 | 12 | 0 | 2 | 0 | 6 |
| O=C(Nc1ccccc1)Nc1ccc(Oc2ccc3nccn3n2)cc1 | 0 | 0 | 0 | 0 | 0 | 31 | 0 | 49 | 0 | 0 | 11 | 88 | 0 | 0 | 0 | 0 | 0 | 50 | 0 | 0 |
| Nc1nc(-c2ccccn2)c(-c2ccnc3ccccc23)s1 [GW548057] | 1 | 0 | 66 | 20 | 0 | 15 | 23 | 19 | 0 | 27 | 16 | 15 | 2 | 14 | 27 | 33 | 1 | 12 | 0 | 21 |
